# ARNT-TACC3 inh: disruptors of human ARNT/TACC3 interaction; 390,000 compounds, 0.66% hits; AID 623870; inhibition, % at 9.99 µM; AlphaScreen His-ARNT PAS-B/GST-TACC3 binding, luminescence; TACC3 fragment carries E629A point mutation;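 active means mean inhibition of replicates at least 50% and at least half of replicates each reaching 50%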;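 further: 0% = complete ARNT plus TACC3 wells and 100% = ARNT alone without TACC3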
# F508del corr: CFTR F508del correction in bronchial cells | AID 720511 | CFBE cells, YFP halide quenching; stimulated with forskolin plus potentiator P3; % fluorescence drop versus neutral controls | activity (quench increase), % at 7.58 µM | 350,000 compounds, 0.36% hits;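 active means mean added fluorescence quench of at least 8% versus neutral control, with both replicates also reaching 8%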;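 further: cells transiently co-express mutant CFTR-F508del with the halide-sensitive YFP; corrector assay measuring rescue of mutant channel to the surface after 24 h compound exposure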
# ERAP1 inh: ERAP1 (human) enzyme inhibition; inhibition, % at 10.7 µM; recombinant ERAP1, Leu-AMC fluorescence, 60 min; AID 652197; 340,000 compounds, 0.15% hits;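 active means mean replicate inhibition of at least 30%, or all replicates individually reaching that 30% level; inactive means mean below 30% and not every replicate reaching it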;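 further: 0% = neutral control wells and 100% = L-leucinethiol positive control wells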
# Target sequence (Q9NZ08 whole entry, looked up): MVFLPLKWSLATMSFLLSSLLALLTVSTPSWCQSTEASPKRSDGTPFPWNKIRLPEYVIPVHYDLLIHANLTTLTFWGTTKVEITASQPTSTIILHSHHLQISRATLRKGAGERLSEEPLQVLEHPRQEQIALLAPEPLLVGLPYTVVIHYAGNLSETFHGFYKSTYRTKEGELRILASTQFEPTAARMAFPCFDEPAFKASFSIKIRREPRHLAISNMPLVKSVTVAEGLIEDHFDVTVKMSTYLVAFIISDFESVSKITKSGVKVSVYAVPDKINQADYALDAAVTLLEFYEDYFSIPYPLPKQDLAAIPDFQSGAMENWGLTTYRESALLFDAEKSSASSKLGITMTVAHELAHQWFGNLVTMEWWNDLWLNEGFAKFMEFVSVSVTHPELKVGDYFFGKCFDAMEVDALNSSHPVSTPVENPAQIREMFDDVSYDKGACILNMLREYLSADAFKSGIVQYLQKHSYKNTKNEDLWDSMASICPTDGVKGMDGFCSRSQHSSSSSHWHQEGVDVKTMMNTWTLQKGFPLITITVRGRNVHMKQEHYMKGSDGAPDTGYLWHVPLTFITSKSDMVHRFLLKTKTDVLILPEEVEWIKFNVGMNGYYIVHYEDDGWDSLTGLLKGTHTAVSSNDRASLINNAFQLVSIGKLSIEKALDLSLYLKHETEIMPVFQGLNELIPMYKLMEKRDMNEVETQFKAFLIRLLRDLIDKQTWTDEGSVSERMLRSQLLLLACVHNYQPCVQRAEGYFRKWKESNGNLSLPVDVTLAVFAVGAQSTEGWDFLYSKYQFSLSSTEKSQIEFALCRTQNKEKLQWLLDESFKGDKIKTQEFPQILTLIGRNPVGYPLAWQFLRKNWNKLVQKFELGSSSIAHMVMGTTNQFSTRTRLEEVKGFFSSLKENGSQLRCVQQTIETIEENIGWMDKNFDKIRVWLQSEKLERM
# PvdQ inh: blocks Pseudomonas aeruginosa PvdQ acylase activity. purified PvdQ acylase, fluorescence plate reader. inhibition, % at 10 µM. 340,000 compounds, 0.063% hits. AID 488965; in the data active means inhibition above about 30%, passing the limit was not always enough;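 further: 0% = vehicle neutral wells and 100% = reference inhibitor wells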
# Ecoli rRNA inh: inhibits bacterial ribosomal RNA function over humanized ribosomes; E. coli WT GFP vs humanized-ribosome RFP mutants, fluorescence, 24 h; hits give low values; DMSO median 0, no signal -100; GFP signal change (wild-type ribosome), % (no concentration beside the values); 350,000 compounds, 1.6% hits;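 active means significant combined selectivity score with lowered wild-type GFP, culture density cut under 30%, mutant RFP and density less affected; inactive means any of these conditions unmet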
# An asterisk follows results filed as active; . = no result shown. This is a sample that favours compounds with a hit; in the whole collection about 2.1% have one here.
SMILES,ARNT-TACC3 inh,F508del corr,ERAP1 inh,PvdQ inh,Ecoli rRNA inh
CC1(C(=O)NS(=O)(=O)c2cccc(F)c2)CCN1C(=O)c1ccccc1CCc1ccccc1 (stereo not given),.,4,0,.,-1
CCOC(=O)CSC1=C(C#N)C(c2ccc(C)s2)CC(=O)N1 (stereo not given),-1,8.6*,-1,-4,1
Cc1ccc(O)c(C(=O)/C=C/c2ccc3c(c2)OCCO3)c1,6,3,8,64*,-10
COC(=O)c1ccc(CSc2cc(C)c3ccccc3n2)o1,-1,-1,-2,-2,-22*
O=C(N/N=C/c1cc(Br)c(O)c(Br)c1O)c1cccnc1,70*,-1,0,-2,-20*
C[C@H](CO)N1C[C@H](C)[C@H](CN(C)C(=O)c2ccccc2F)Oc2ncc(C#C[C@@H](C)O)cc2C1=O,-4,0,-1,.,5
CCOc1ccc(OCC)c(NC(=O)CSc2nc3cccnc3n2C)c1,-4,.,3,13,-33*
O=C(NCCCCc1ccccc1)c1cccc(NC(=O)C2CCC2)c1,.,-3,.,10,-31
O=C(COc1ccc2c(c1)CCC2)NCc1ccc(Cl)cc1,-26,.,9,-19,-30*
C[C@H]1CN([C@@H](C)CO)C(=O)c2cc(NS(=O)(=O)c3ccc(F)cc3)ccc2O[C@@H]1CN(C)Cc1ccc(-c2ccccc2)cc1,8,3,-1,.,-2
O=C(NCC(F)(F)F)[C@@H]1[C@@H](CO)[C@@H]2Cn3c(cccc3=O)[C@H]1N2CC1CC1,-7,1,2,.,1
O=C(NCCCN1CCCC1=O)c1ccccc1OCc1ccc(Cl)cc1Cl,-5,3,1,11,-31*
Cc1cc(N/N=C/c2ccc(O)cc2)c2cccc(C)c2n1,1,-13,5,-5,-15
CN(C)c1cccc2c1c(NC(=O)Nc1ccc(F)cc1F)nn2C,-6,0,2,-11,11
COc1cccc(C(=O)NNC(=O)CCc2ccccc2)c1,.,-1,3,12,-21*
O=C(C[C@H]1CC[C@@H](NC(=O)NC2CCCCC2)[C@H](CO)O1)NCc1ccccc1,-9,-1,0,.,1
CC1=NN(C(N)=S)C(=O)C1N=Nc1c(C)cc(C)cc1C (stereo not given),12,.,.,-6,.
CCNS(=O)(=O)c1ccc(NC(=S)N2CCc3ccccc32)cc1,53*,1,4,-9,-20
Cc1nc(NC(=S)Nc2ccccc2)sc1C,-10,3,0,-5,-27*
C[C@@H]1CN([C@@H](C)CO)C(=O)c2cc(NS(=O)(=O)c3ccc(F)cc3)ccc2O[C@@H](C)CCCCO[C@@H]1CN(C)C,-6,-2,-2,.,-3
Cc1ccc(S(=O)(=O)Nc2ccc3c(c2)CC(=O)N([C@H](C)CO)C[C@H](C)[C@@H](CN(C)S(=O)(=O)c2c(C)noc2C)O3)cc1,2,2,-1,.,-1
O=C(COc1ccc(Br)cc1)N1CCc2ccccc2C1,-11,1,-2,-7,-26*
COc1cccc(-c2cc(NC=O)c3ncc(-c4cc(OC)c(OC)c(OC)c4)n3c2)c1,.,1,11,.,5
CN(C)CCCNc1nc(-c2ccccc2)nc2ccccc12,-2,0,5,-14,26
Cc1ccc(C(=O)Nc2cccc(C(F)(F)F)c2)cc1Nc1cnccn1,-1,10*,0,-3,4
SMILES,ARNT-TACC3 inh,F508del corr,ERAP1 inh,PvdQ inh,Ecoli rRNA inh
COc1ccc(C(C#N)=C2C=CC(=NO)C(C)=C2Cl)cc1,-7,-4,1,-40,-5
Cc1cc(NC(=O)COC(=O)c2cc([N+](=O)[O-])ccc2N2CCOCC2)ccc1Br,-10,-1,4,2,-18*
Cc1cc(Oc2ccccc2)nc(-c2ccccc2O)n1,-5,.,.,1,.
Cc1ccc(Cc2c(-c3ccc(Br)cc3)nc3ccc(Cl)cn23)cc1,.,3,.,.,-27*
Cc1ccc(COc2ccccc2-c2cc(C(=O)N/N=C/c3cccnc3)[nH]n2)cc1,1,9.7*,0,-7,-5
COC(=O)c1sc(-c2ccc(C(C)(C)C)cc2)cc1NC(=O)COCC(=O)O,22,-1,.,-2,-20
CC(=O)Nc1cccc(NC(C)=O)n1,-1,.,.,-8,.
O=S(=O)(O)c1cc(O)c(N=Nc2ccc(O)cc2O)c2ccccc12,93*,-3,17,-17,-45
CC(C)(C)C(=O)N1CCN(c2ccc([N+](=O)[O-])c(NCC3CCCO3)c2)CC1 (stereo not given),3,.,3,15,-38*
CCOc1c(Br)cc(C(N)=O)cc1OCc1ccccc1,-4,-2,0,-16,-37
